Usually AC50 stands for the concentration giving half of the maximal activity seen.

The source made the active and inactive calls. Rule for the calls: active = hit-call score of the fitted dose curve at least 0.9, where 1 is the maximum; inactive = score below 0.9.

Read-out in test [1]: Tissue Factor, F3 (gene 2152)
Description: BSK_CASM3C_TissueFactor: BioMAP Diversity Plus: CASM3C Assay for Tissue Factor Biomarker Activity (AID 2283052).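 Note: cell surface tissue factor protein level read by ELISA.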 The note with it: primary human coronary artery smooth muscle cells; actives raise or lower the signal.

Read-out in test [2]: Interferon-gamma inducible Protein 10 (IP10), CXCL10 (gene 3627)
Description: BSK_hDFCGF_IP10: BioMAP Diversity Plus: hDFCGF Assay for Interferon-gamma inducible Protein 10 (IP10) Biomarker Activity (AID 2283053). The note with it: primary human foreskin fibroblasts; actives raise or lower the signal. The essentials: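 Primary human foreskin fibroblasts exposed to chemicals for 24 h. IP-10 measured by ELISA; changes fitted bidirectionally against DMSO baseline.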

Read-out in test [3]: Urokinase-type plasminogen activator receptor (uPAR), PLAUR (gene 5329)
The test is described as follows: BSK_CASM3C_uPAR: BioMAP Diversity Plus: CASM3C Assay for Urokinase-type plasminogen activator receptor (uPAR) Biomarker Activity (AID 2283054).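 Note: cell-surface uPAR protein level quantified by ELISA.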 The note with it: primary human coronary artery smooth muscle cells; actives raise or lower the signal.

Read-out in test [4]: Vascular cell adhesion molecule 1 (VCAM1), VCAM1 (gene 7412)
The test is described as follows: BSK_CASM3C_VCAM1: BioMAP Diversity Plus: CASM3C Assay for Vascular cell adhesion molecule 1 (VCAM1) Biomarker Activity (AID 2283055).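 Note: VCAM-1 protein level quantified by ELISA on the cells.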 The note with it: primary human coronary artery smooth muscle cells; actives raise or lower the signal.

Read-out in test [5]: Collagen III, COL3A1 (gene 1281)
The test is described as follows: BSK_hDFCGF_CollagenIII: BioMAP Diversity Plus: hDFCGF Assay for Collagen III Biomarker Activity (AID 2283056). The note with it: primary human foreskin fibroblasts; actives raise or lower the signal. An outline of the steps: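 hDFCGF primary human dermal fibroblasts; 24 h chemical exposure; collagen III by ELISA; bidirectional curve fit vs DMSO baseline (gain or loss of signal).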

Read-out in test [6]: Epidermal growth factor receptor (EGFR), EGFR (gene 1956)
The test is described as follows: BSK_hDFCGF_EGFR: BioMAP Diversity Plus: hDFCGF Assay for Epidermal growth factor receptor (EGFR) Biomarker Activity (AID 2283057). The note with it: primary human foreskin fibroblasts; actives raise or lower the signal. The essentials:
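Primary human foreskin fibroblasts (hDFCGF system), sampled 24 h after dosing; EGFR quantified by ELISA. Bidirectional fit relative to DMSO baseline; SRB total-protein staining in parallel cultures for cytotoxicity.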

Read-out in test [7]: Interleukin-8 (IL8), CXCL8 (gene 3576)
Description: BSK_hDFCGF_IL8: BioMAP Diversity Plus: hDFCGF Assay for Interleukin-8 (IL8) Biomarker Activity (AID 2283058). The note with it: primary human foreskin fibroblasts; actives raise or lower the signal. The essentials: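 ELISA read-out of IL-8 from primary human foreskin fibroblast cultures taken 24 h after dosing; values are bidirectional fits relative to DMSO vehicle.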

The nature of test [8]: BSK_hDFCGF_Proliferation: Cell Proliferation Assessment in the BioMAP Diversity Plus: hDFCGF Assay (AID 2283059).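 Note: curves fitted for both rise and fall of signal versus DMSO baseline.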 The note with it: primary human foreskin fibroblasts. An outline of the steps: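 Sub-confluent human foreskin fibroblast cultures receive test chemical […]. Relative cell number is quantified by sulforhodamine B staining (0.1%, after 10% TCA fixation) at 560 nm, with bidirectional fitting referenced to DMSO.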

Read-out in test [9]: Macrophage colony-stimulating factor (MCSF), CSF1 (gene 1435)
The test is described as follows: BSK_hDFCGF_MCSF: BioMAP Diversity Plus: hDFCGF Assay for Macrophage colony-stimulating factor (MCSF) Biomarker Activity (AID 2283060). The note with it: primary human foreskin fibroblasts; actives raise or lower the signal. An outline of the steps: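 ELISA read-out of M-CSF in human dermal foreskin fibroblast cultures, 24 h after chemical dosing; gain or loss of signal fitted bidirectionally relative to DMSO baseline.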

Test [10] can be described thus: BSK_hDFCGF_SRB: Viability Assessment in the BioMAP Diversity Plus: hDFCGF Assay (AID 2283061).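 Note: cells exposed to compound for 24 h before the read.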 The note with it: primary human foreskin fibroblasts. The essentials:
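Primary human foreskin fibroblasts; 24 h post-dose; fixed 10% TCA, stained 0.1% SRB, A560 read; total protein as overt cytotoxicity measure; curves fit bidirectionally vs DMSO control.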

Read-out in test [11]: TIMP metallopeptidase inhibitor 1 (TIMP1), TIMP1 (gene 7076)
Description: BSK_hDFCGF_TIMP1: BioMAP Diversity Plus: hDFCGF Assay for TIMP metallopeptidase inhibitor 1 (TIMP1) Biomarker Activity (AID 2283062). The note with it: primary human foreskin fibroblasts; actives raise or lower the signal. The essentials: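 ELISA readout of TIMP-1 from human dermal foreskin fibroblast cultures 24 h post-dosing. Curves were fitted in both directions against DMSO baseline, with SRB total-protein staining in parallel cultures as a cytotoxicity check.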

Read-out in test [12]: Monokine induced gamma interferon (MIG), CXCL9 (gene 4283)
Description: BSK_hDFCGF_MIG: BioMAP Diversity Plus: hDFCGF Assay for Monokine induced gamma interferon (MIG) Biomarker Activity (AID 2283063). The note with it: primary human foreskin fibroblasts; actives raise or lower the signal. An outline of the steps: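 Fibroblasts (human foreskin, primary) dosed, 24 h, MIG by ELISA; fit bidirectional vs DMSO.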

Read-out in test [13]: Matrix Metallopeptidase 1 (MMP1), MMP1 (gene 4312)
The test is described as follows: BSK_hDFCGF_MMP1: BioMAP Diversity Plus: hDFCGF Assay for Matrix Metallopeptidase 1 (MMP1) Biomarker Activity (AID 2283064). The note with it: primary human foreskin fibroblasts; actives raise or lower the signal. An outline of the steps: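 Primary human foreskin fibroblasts in the hDFCGF system were dosed with test chemical, and MMP1 was measured by ELISA 24 h later. Values come from bidirectional curve fitting against the DMSO baseline.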

Read-out in test [14]: Vascular cell adhesion molecule 1 (VCAM1), VCAM1 (gene 7412)
Description: BSK_hDFCGF_VCAM1: BioMAP Diversity Plus: hDFCGF Assay for Vascular cell adhesion molecule 1 (VCAM1) Biomarker Activity (AID 2283065). The note with it: primary human foreskin fibroblasts; actives raise or lower the signal. An outline of the steps:
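ELISA read-out of VCAM-1 on human skin fibroblasts, 24 h post-dose; gain or loss of signal fitted bidirectionally against DMSO baseline.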

Read-out in test [15]: Plasminogen activator inhibitor-1 (PAI1), SERPINE1 (gene 5054)
The test is described as follows: BSK_hDFCGF_PAI1: BioMAP Diversity Plus: hDFCGF Assay for Plasminogen activator inhibitor-1 (PAI1) Biomarker Activity (AID 2283066). The note with it: primary human foreskin fibroblasts; actives raise or lower the signal. An outline of the steps:
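Human foreskin fibroblast primary cells, 24 h chemical exposure; PAI-1 measured by ELISA. Bidirectional fitting relative to DMSO; parallel cultures stained with SRB for total protein to flag overt cytotoxicity.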

Read-out in test [16]: Intercellular Adhesion Molecule 1 (ICAM1), ICAM1 (gene 3383)
The test is described as follows: BSK_KF3CT_ICAM1: BioMAP Diversity Plus: KF3CT Assay for Intercellular Adhesion Molecule 1 (ICAM1) Biomarker Activity (AID 2283067). The note with it: primary human keratinocytes with fibroblasts; actives raise or lower the signal. An outline of the steps: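 ELISA readout of ICAM-1; KF3CT human skin co-culture (keratinocytes + foreskin fibroblasts), 24 h post-dose; gain/loss fit vs DMSO baseline.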

Read-out in test [17]: Interferon-gamma inducible Protein 10 (IP10), CXCL10 (gene 3627)
The test is described as follows: BSK_KF3CT_IP10: BioMAP Diversity Plus: KF3CT Assay for Interferon-gamma inducible Protein 10 (IP10) Biomarker Activity (AID 2283068). The note with it: primary human keratinocytes with fibroblasts; actives raise or lower the signal. An outline of the steps:
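ELISA read-out of IP-10 after 24 h chemical dosing of human skin primary co-culture (keratinocytes, foreskin fibroblasts). Gain or loss of signal relative to DMSO, bidirectional curve fit.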

Test [18] can be described thus: BSK_KF3CT_SRB: Viability Assessment in the BioMAP Diversity Plus: KF3CT Assay (AID 2283069).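 Note: total protein by sulforhodamine B staining as a cytotoxicity measure; read 24 h after compound addition.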 The note with it: primary human keratinocytes with fibroblasts. An outline of the steps: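 Human primary keratinocyte plus foreskin fibroblast co-culture exposed to chemicals for 24 h. Total protein measured by 0.1% sulforhodamine B staining after 10% TCA fixation, read at 560 nm; bidirectional fitting versus DMSO baseline.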

Read-out in test [19]: Interleukin-1 alpha (IL1a), IL1A (gene 3552)
Description: BSK_KF3CT_IL1a: BioMAP Diversity Plus: KF3CT Assay for Interleukin-1 alpha (IL1a) Biomarker Activity (AID 2283070). The note with it: primary human keratinocytes with fibroblasts; actives raise or lower the signal. An outline of the steps: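 Human keratinocyte plus foreskin fibroblast primary co-culture, sampled 24 h after chemical dosing. IL-1a measured by ELISA; responses fitted bidirectionally against DMSO baseline (negative control), so gain or loss of signal both count.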

Read-out in test [20]: TIMP metallopeptidase inhibitor 2 (TIMP2), TIMP2 (gene 7077)
The test is described as follows: BSK_KF3CT_TIMP2: BioMAP Diversity Plus: KF3CT Assay for TIMP metallopeptidase inhibitor 2 (TIMP2) Biomarker Activity (AID 2283071). The note with it: primary human keratinocytes with fibroblasts; actives raise or lower the signal. The essentials:
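Co-culture of human primary keratinocytes and foreskin fibroblasts, measured 24 h after chemical dosing. TIMP-2 quantified by ELISA and fitted in both directions relative to DMSO. Cytotoxicity checked in parallel cultures by SRB total-protein staining.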

For the compound `COC(=O)c1cccc(C)c1S(=O)(=O)NC(=O)Nc1nc(OCC(F)(F)F)nc(N(C)C)n1`, the result in [1], in test [2], in test [3], in [4], in test [5] and in [6] was inactive. Further, the result in test [7], in test [8], in [9], in test [10], in test [11] and in test [12] was inactive. Moreover, the result in test [13], in test [14], in [15], in test [16], in [17] and in [18] was inactive. The result in test [19] and in test [20] was inactive.

Take `CSC(=O)c1cccc2nnsc12`: the result in test [1], in test [2], in [3], in test [4], in [5] and in test [6] was inactive. The outcome in test [7], in test [8], in [9], in test [10], in test [11] and in test [12] was inactive. For the same compound, the result in test [13], in test [14], in test [15], in [16], in test [17] and in test [18] was inactive. The result in test [19] and in test [20] was inactive.

As to `O=C(O)C1(C(=O)Nc2ccc(Cl)cc2Cl)CC1`, the outcome in test [1], in [2], in test [3], in test [4], in test [6] and in [7] was inactive. Moreover, the result in test [8], in test [9], in test [10], in test [11], in [12] and in [13] was inactive. Also, the outcome in test [14], in [15], in test [16], in test [17], in test [18] and in test [19] was inactive. Further, the half-maximal activity concentration (AC50) in test [5] was 24.5 µM (active).

`CCC(O)=C1C(=O)CC(C(=O)O)CC1=O` (configuration not stated): the outcome in test [1], in test [2], in test [3], in [4], in test [5] and in [6] was inactive. In addition, the outcome in test [7], in test [8], in test [9], in test [10], in test [11] and in test [12] was inactive. For the same compound, the result in [13], in test [14], in [15], in test [16], in [17] and in test [18] was inactive. The result in test [19] and in [20] was inactive.

In the case of `CCOC(=O)NCCOc1ccc(Oc2ccccc2)cc1`, the outcome in [1], in test [2], in [3], in [4], in test [6] and in test [7] was inactive. Further, the outcome in test [10], in [11], in test [12], in test [13], in test [14] and in [15] was inactive. The result in test [16], in [17], in [18] and in [19] was inactive. Besides, the AC50 was 12.6 µM (active) in test [5], 24.7 µM (active) in test [8] and 23.1 µM (active) in test [9].

With `CCOC(=O)C(C)Oc1ccc(Oc2cnc3cc(Cl)ccc3n2)cc1` (configuration not stated), the result in test [1], in test [2], in [3], in test [5], in test [6] and in test [7] was inactive. Besides, the outcome in [9], in test [10], in test [11], in test [12], in test [13] and in [14] was inactive. Moreover, the outcome in test [15], in [16], in [17], in test [18], in test [19] and in [20] was inactive. In addition, in test [8], the half-maximal activity concentration (AC50) is 30.6 µM (active).

The record behind these values is PubChem BioAssay (EPA / NIEHS).
